Reference: the supplement of paper PMC9262897, “Low-cost anti-mycobacterial drug discovery using engineered E. coli” (Nature Communications, 2022)
Structures can show the parent of a compound that is named as a salt. ± gives the standard deviation of the averaged measurements.

Tests used:
Assay in all cases: growth (OD600 after 10 h); higher = more growth (less inhibition)
[1] = tested on: E. coli TESEC Alr+ wild-type control; details: compound 0.1 mM; raw OD600 reference: median of DMSO wells 0.241, cell-free background 0.041
Protocol: (§1)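 TESEC Mtb Alr E. coli, or the Alr+ wild-type control, in 384-well plates with Prestwick library compounds at 0.1 mM and 1% DMSO, across arabinose induction levels of 1E3 to 1E7 nM. Growth is read as OD600 after 10 h at 37 °C in triplicate biological replicates.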

E. coli TESEC Mtb Alr [2] = details: compound 0.1 mM
Protocol: as §1

E. coli TESEC Mtb Asd = details: compound 0.1 mM
Protocol: (§2)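 TESEC E. coli strains in which the native enzyme is deleted and replaced by arabinose-inducible Mtb Asd, DapB, CysH or TrpD, each grown in its selective medium. Strains were screened against the Prestwick library at 0.1 mM and 1% DMSO in 384-well format at low and high arabinose induction. Growth is read as OD600 after 10 h in triplicate.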

E. coli TESEC Mtb DapB = details: compound 0.1 mM
Protocol: as §2

[3] = tested on: E. coli TESEC Alr+ wild-type control; details: compound 0.1 mM; raw OD600 reference: median of DMSO wells 0.49, cell-free background 0.052
Protocol: (§3)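 TESEC Mtb Alr E. coli (ΔaraC ΔtolC ΔentC Δalr ΔdadX, arabinose-inducible Mtb Alr) or the Alr+ wild-type control strain, grown in defined M9-fructose medium without D-alanine in 96-well plates with Prestwick library compounds at 0.1 mM and 1% DMSO. Low Alr induction is 0.1 µM arabinose and high induction is 10 mM arabinose.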

E. coli TESEC Mtb Alr [4] = details: compound 0.1 mM; remark: listed apart in the source
Protocol: as §3

[5] = arabinose 1000 nM, raw OD600 reference: median of DMSO wells 0.294, cell-free background 0.041
[6] = arabinose 10000 nM, raw OD600 reference: median of DMSO wells 0.264, cell-free background 0.041
[7] = arabinose 100000 nM, raw OD600 reference: median of DMSO wells 0.201, cell-free background 0.041
[8] = arabinose 1000000 nM, raw OD600 reference: median of DMSO wells 0.193, cell-free background 0.041
[9] = arabinose 10000000 nM, raw OD600 reference: median of DMSO wells 0.146, cell-free background 0.041
[10] = arabinose induction (level): High, raw OD600 reference: median of DMSO wells 0.331, cell-free background 0.041
[11] = arabinose induction (level): Low, raw OD600 reference: median of DMSO wells 0.417, cell-free background 0.041
[12] = arabinose induction (level): High, raw OD600 reference: median of DMSO wells […], cell-free background 0.041
[13] = arabinose induction (level): Low, raw OD600 reference: median of DMSO wells 0.227, cell-free background 0.041
[14] = arabinose 100 nM, raw OD600 reference: median of DMSO wells 0.413, cell-free background 0.052
[15] = arabinose 10000000 nM, raw OD600 reference: median of DMSO wells […], cell-free background 0.052

SMILES	growth [1]	growth (E. coli TESEC Mtb Alr [2]; [5])	growth (E. coli TESEC Mtb Alr [2]; [6])	growth (E. coli TESEC Mtb Alr [2]; [7])	growth (E. coli TESEC Mtb Alr [2]; [8])	growth (E. coli TESEC Mtb Alr [2]; [9])	growth (E. coli TESEC Mtb Asd; [10])	growth (E. coli TESEC Mtb Asd; [11])	growth (E. coli TESEC Mtb DapB; [12])	growth (E. coli TESEC Mtb DapB; [13])	growth [3]	growth (E. coli TESEC Mtb Alr [4]; [14])	growth (E. coli TESEC Mtb Alr [4]; [15])
CC(C(=O)O)c1ccc2c(c1)[nH]c1ccc(Cl)cc12 (stereo not drawn) [Carprofen]	0.0924 ± 0.0058	0.116 ± 0.006	0.107 ± 0.0066	0.1024 ± 0.001	0.0781 ± 0.0038	0.111 ± 0.0039	0.171 ± 0.015	0.168 ± 0.044	0.201 ± 0.0073	0.215 ± 0.011	0.594 ± 0.029	0.409 ± 0.0018	0.149 ± 0.025
CC(C)NCC(O)c1ccc2ccccc2c1 (stereo not drawn) [Pronethalol hydrochloride]	0.245 ± 0.013	0.305 ± 0.0032	0.2658 ± 0.0016	0.207 ± 0.023	0.187 ± 0.0061	0.142 ± 0.0032	0.247 ± 0.045	0.431 ± 0.085	0.194 ± 0.015	0.225 ± 0.03	0.473 ± 0.048	0.403 ± 0.012	0.351 ± 0.017
Nc1ccccc1S(N)(=O)=O [2-Aminobenzenesulfonamide]	0.239 ± 0.0094	0.296 ± 0.019	0.255 ± 0.0044	0.198 ± 0.0049	0.187 ± 0.0032	0.137 ± 0.004	0.399 ± 0.029	0.49 ± 0.028	0.2 ± 0.019	0.202 ± 0.019	0.566 ± 0.029	0.416 ± 0.013	0.343 ± 0.0096
CC1CC(OC(=O)c2ccccc2O)CC(C)(C)C1 (stereo not drawn) [Homosalate]	0.248 ± 0.0027	0.3 ± 0.005	0.263 ± 0.019	0.199 ± 0.03	0.18 ± 0.0023	0.15 ± 0.0039	0.202 ± 0.011	0.332 ± 0.052	0.194 ± 0.018	0.205 ± 0.027	0.543 ± 0.057	0.3918 ± 0.0032	0.332 ± 0.016
O=C1[C@H]2CCCC[C@H]2C(=O)N1CCCCN1CCN(c2nsc3ccccc23)CC1 [Perospirone]	0.131 ± 0.0041	0.225 ± 0.0052	0.257 ± 0.0052	0.146 ± 0.0072	0.103 ± 0.0012	0.1416 ± 0.00075	0.188 ± 0.026	0.369 ± 0.015	0.174 ± 0.013	0.241 ± 0.037	0.432 ± 0.016	0.419 ± 0.0096	0.29 ± 0.027
CNCCCC12CCC(c3ccccc31)c1ccccc12 [Maprotiline hydrochloride]	0.269 ± 0.0086	0.256 ± 0.016	0.276 ± 0.0088	0.246 ± 0.032	0.134 ± 0.0037	0.169 ± 0.0019	0.197 ± 0.0097	0.164 ± 0.016	0.1849 ± 0.0011	0.211 ± 0.011	0.589 ± 0.072	0.41 ± 0.0086	0.28 ± 0.013
C[C@@H](O[C@H]1OCCN(Cc2n[nH]c(=O)[nH]2)[C@H]1c1ccc(F)cc1)c1cc(C(F)(F)F)cc(C(F)(F)F)c1 [Aprepitant]	0.136 ± 0.0085	0.107 ± 0.0059	0.116 ± 0.033	0.0735 ± 0.0056	0.0675 ± 0.0089	0.0777 ± 0.0096	0.0693 ± 0.0052	0.0731 ± 0.019	0.128 ± 0.015	0.089 ± 0.023	0.386 ± 0.22	0.442 ± 0.012	0.0589 ± 0.0033
CCN(CC)CCOC(=O)C1(c2ccc([N+](=O)[O-])cc2)CCCC1 [Nitrocaramiphen hydrochloride]	0.235 ± 0.015	0.281 ± 0.0086	0.253 ± 0.0047	0.148 ± 0.0071	0.147 ± 0.0043	0.137 ± 0.0018	0.205 ± 0.059	0.426 ± 0.0056	0.161 ± 0.01	0.18 ± 0.017	0.488 ± 0.054	0.412 ± 0.017	0.324 ± 0.03
CC(=O)/N=c1/sc(S(N)(=O)=O)nn1C [Methazolamide]	0.247 ± 0.0057	0.301 ± 0.019	0.266 ± 0.0036	0.198 ± 0.019	0.193 ± 0.0042	0.138 ± 0.01	0.342 ± 0.034	0.447 ± 0.02	0.207 ± 0.013	0.228 ± 0.01	0.438 ± 0.049	0.397 ± 0.012	0.348 ± 0.027
CC[C@H](C)C(=O)O[C@H]1CCC=C2C=C[C@H](C)[C@H](CC[C@@H]3C[C@@H](O)CC(=O)O3)[C@H]21 [Mevastatin]	0.15 ± 0.0081	0.152 ± 0.1	0.166 ± 0.08	0.134 ± 0.0032	0.0515 ± 0.0016	0.0677 ± 0.0034	0.135 ± 0.036	0.148 ± 0.012	0.171 ± 0.054	0.134 ± 0.0085	0.41 ± 0.019	0.406 ± 0.021	0.214 ± 0.028
CC(C)NCC(O)COc1ccc(COCCOC(C)C)cc1 (stereo not drawn) [Bisoprolol fumarate]	0.227 ± 0.01	0.302 ± 0.01	0.254 ± 0.01	0.222 ± 0.032	0.192 ± 0.0099	0.14 ± 0.0055	0.391 ± 0.017	0.467 ± 0.07	0.184 ± 0.017	0.227 ± 0.027	0.448 ± 0.022	0.409 ± 0.016	0.37 ± 0.028
CCOC(=O)[C@@](C)(N)Cc1ccc(O)c(O)c1 [Methyldopate hydrochloride]	0.106 ± 0.0036	0.159 ± 0.008	0.185 ± 0.011	0.116 ± 0.0072	0.0901 ± 0.0019	0.116 ± 0.0018	0.163 ± 0.024	0.276 ± 0.13	0.155 ± 0.01	0.152 ± 0.016	0.469 ± 0.013	0.405 ± 0.021	0.339 ± 0.022
C[C@@H](c1ncncc1F)[C@](O)(Cn1cncn1)c1ccc(F)cc1F [Voriconazole]	0.214 ± 0.013	0.267 ± 0.0077	0.252 ± 0.003	0.196 ± 0.038	0.154 ± 0.0053	0.147 ± 0.008	0.315 ± 0.062	0.285 ± 0.035	0.169 ± 0.015	0.201 ± 0.013	0.557 ± 0.1	0.412 ± 0.011	0.318 ± 0.012
Nc1c2c(nc3ccccc13)CCCC2 [Tacrine hydrochloride]	0.22 ± 0.0053	0.263 ± 0.012	0.248 ± 0.0067	0.214 ± 0.042	0.149 ± 0.014	0.168 ± 0.007	0.242 ± 0.052	0.316 ± 0.076	0.222 ± 0.024	0.228 ± 0.014	0.513 ± 0.063	0.41 ± 0.01	0.37 ± 0.017
CNCCC(Oc1ccccc1OC)c1ccccc1 (stereo not drawn) [Nisoxetine hydrochloride]	0.206 ± 0.015	0.258 ± 0.011	0.2337 ± 0.0022	0.173 ± 0.004	0.153 ± 0.0049	0.139 ± 0.0023	0.247 ± 0.049	0.405 ± 0.026	0.149 ± 0.031	0.2 ± 0.018	0.566 ± 0.12	0.4 ± 0.011	0.346 ± 0.018
Oc1ccc(C2CNCCc3c2cc(O)c(O)c3Cl)cc1 (stereo not drawn) [Fenoldopam]	0.0924 ± 0.0031	0.0795 ± 0.0009	0.0538 ± 0.0026	0.0873 ± 0.0018	0.0562 ± 0.0034	0.086 ± 0.0096	0.113 ± 0.0085	0.126 ± 0.017	0.149 ± 0.035	0.135 ± 0.029	0.355 ± 0.023	0.104 ± 0.048	0.0738 ± 0.006
